Assay outcomes: PubChem, National Center for Advancing Translational Sciences (NCATS)
An excerpt weighted towards active compounds, which were near 3.7% of everything screened.
Nrf2 inh = inhibitors of Nrf2 signaling | Potency, µM (titrated, usually from 46 µM), for the others: at the top dose activity change, negative = inhibition, hits mostly inhibitors | 360,000 compounds, 2.1% hits | A549 ARE-Fluc reporter, luciferase luminescence, 18-24 h; further: on the % scale 0 is the no-effect control and ±100 the full control effect; nearly all actives have a fitted effect of over 60% in size
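Quantitative HTS in A549 cells stably bearing an antioxidant response element-firefly luciferase construct. Inhibition of Nrf2-driven transcription was scored by luminescence after 18-24 h of compound exposure at 37 °C.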
A549 tox = A549 cytotoxicity, counter-screen for Nrf2 inhibitors; A549 ARE-Fluc cells, CellTiter-Fluor viability, 18-24 h; Potency, µM (doses to about 46 µM), for inactives: at the highest dose activity change, negative = cytotoxicity, actives largely listed as inhibitors; 390,000 compounds, 0.16% hits; AID 504648; further: on the % scale 0 is the no-effect control and ±100 the full control effect
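A549 ARE-Fluc cells in 5% FBS OPTI-MEM, 5000 cells/well, rested 2 h then exposed to compounds in concentration-response for 18-24 h at 37 °C. Viability by CellTiter-Fluor fluorescence (Ex 405/Em 525) after 30 min; luciferase luminescence (BugLite, 15 min, RT) read afterwards.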
Nrf2 activator = activates Nrf2 signaling | Potency, µM (series often up to 46.1 µM), without a hit: top-dose activation, actives largely listed as activators | AID 624171 | AREc32 ARE-luciferase reporter (MCF7-derived line), luminescence, 24 h | 410,000 compounds, 0.31% hits; further: % of control where 0% means no effect; nearly all actives have a fitted effect of over 65% in size
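Luminescent ARE reporter assay in AREc32_Fluc cells: overnight plating at 37 deg C, 24 hr compound incubation, Steady-Glo added, 30 min RT before reading.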
ELG1 DNA repair = ELG1-dependent DNA repair inhibition | HEK293T ELG1-luciferase reporter, luminescence, 16 h; DNA damage induced by 5-fluorouridine | Potency, µM (highest dose often 46.1 µM), inactives show at the top dose activity change, negative = inhibition, usual class: inhibitors | 330,000 compounds, 2.3% hits | AID 504467; further: on the % scale 0 is the no-effect control and ±100 the full control effect; nearly all actives have a fitted effect of over 55% in size
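Step one: seed 2,000 cells per well. Step two: pin-transfer compound or DMSO alongside 5-fluorouridine. Step three: incubate 16 hr, 37 °C, 5% CO2. Step four: add ONE-Glo, wait 30 min, read luminescence.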
Starred values were filed as active, the others as inactive; u = inconclusive; x = no result shown; [ ] = dose if it differs, or a comment. The call rests on the fitted dose curve; in most records, active means well fitted curve in the direction sought with a large enough effect; inconclusive means small, poorly fitted or top-dose-only effect, or another doubt; inactive means no such curve, though single readings can be large; an effect the other way counts as inactive or inconclusive. Potency means the concentration at half of the fitted maximal effect.

SMILES	Nrf2 inh	A549 tox	Nrf2 activator	ELG1 DNA repair
CCOc1ccc(C(=O)NNC(=O)CCNC(=O)c2ccco2)cc1OC	-5%	-1%	0%	17%
COc1ccc(NC(=O)CN2CCN(CC(=O)Nc3ccccc3Cl)CC2)cc1Cl	u	-1%	5%	u
CC1(C)CC(=O)c2sc(NC(=O)C(C)(C)C)nc2C1	u	-2%	0%	u
C=CC[C@H](CC(=O)N(CCO)Cc1ccccc1)C(=O)N[C@H](COC(=O)[C@@H](CC=C)CC(=O)OC(C)(C)C)Cc1ccccc1	u	u	-5%	u
COc1ccc2cc(CO)c3cc(OC)c(OC)cc3c2c1	-3%	3%	-1%	8.2µM*
O=S1(=O)C=C(SCc2cccc(Cl)c2)Nc2ccccc21	21µM*	0%	-1%	-5%
COc1ccc(/C=C2\SC(=S)N(CCCC(=O)Nc3cc(C)on3)C2=O)cc1OC	1%	2%	0%	7.3µM*
CCC1CCCCN1C(=O)COc1cccc2c1CCN(C)C2=O (stereo not drawn)	11%	-12%	0%	u
O=C(COC(=O)c1ccc(NC(=O)C2CC=CCC2C(=O)O)cc1)c1ccccc1 (stereo not drawn)	4%	1%	0%	-8%
COc1ccc(/C=C2\SC(=S)N(CCCCCC(=O)Nc3cc(C)on3)C2=O)cc1OC	-9%	-1%	-2%	1%
CC(=O)c1sc(NC(=O)CS(=O)(=O)c2ccc(F)cc2)nc1C	12%	5%	0%	u
CCN(CC)c1ccc2c(c1)oc(=O)c1c(Cl)cc(=O)oc12	16%	u	8.9µM*	u
C[C@@H]1COC(=O)[C@H](NC(=O)OCC2c3ccccc3-c3ccccc32)C/C=C\C[C@@H](CC(=O)N(CCO)Cc2ccccc2)C(=O)N1	3%	0%	0%	11%
COc1ccc(-n2c(-c3ccc(Cl)cc3)c[n+]3c2CCc2ccccc2-3)cc1	u	-18%	6%	2.3µM*
Cc1ccccc1S(=O)Cc1ccc(C(=O)NC2CCCCCC2)o1 (stereo not drawn)	-2%	4%	0%	x
Cc1ccccc1NC(=O)c1c(C)oc2ccc(O)c(CN3CCOCC3)c12	2%	-3%	6%	x
CCOC(=O)c1c(C)[nH]c(C(=O)COC(=O)c2ccco2)c1C	-1%	7%	3%	u
Cc1csc2ncnc(N3CCN(C(=S)Nc4ccc(C(F)(F)F)cc4)CC3)c12	26µM*	-6%	7%	-10%
NS(=O)(=O)OCC(Cc1ccccc1)N1C(=O)c2ccccc2C1=O (stereo not drawn)	4%	-5%	-2%	-2%
C/C(N)=C(/C#N)C(=O)COC(=O)c1ccc(NC(N)=O)cc1	1%	4%	0%	3%
Cc1cccc2sc(N(CCN(C)C)C(=O)/C=C/c3cccs3)nc12	-18%	u	11µM*	-18%
Cc1ccc(NC(=O)COc2cccc(-n3cnnn3)c2)cc1S(=O)(=O)N1CCOCC1	23µM*	0%	1%	u
CC(=O)N1CCCc2cc(S(=O)(=O)CCC(=O)N3CCN(c4cccc(C)c4)C(C)C3)ccc21 (stereo not drawn)	u	2%	0%	21µM*
COCCn1c(=NC(=O)c2cc(Cl)sc2Cl)sc2cc(S(N)(=O)=O)ccc21	-24%	1%	u	u
COc1ccc(CCNC(=O)c2cc(-c3ccccc3OC)on2)cc1OC	u	-4%	0%	16µM*
SMILES	Nrf2 inh	A549 tox	Nrf2 activator	ELG1 DNA repair
COc1cccc(C2c3c(ncn(-c4cccc(Cl)c4)c3=N)Oc3ccc4ccccc4c32)c1 (stereo not drawn)	2%	5%	x	x
COc1cccc(/C=N/NC(=O)c2[nH]c(C)c(C(=O)N/N=C/c3cccc(OC)c3)c2C)c1	u	-4%	8%	21µM*
Nc1nc(Cl)nc2c1ncn2C1CC(O)C(CO)O1 (stereo not drawn)	u	-1%	3%	1%
COc1ccc(-c2nc(S(=O)(=O)c3ccc(Cl)cc3)c(N3CCCCCC3)o2)cc1	u	0%	5%	x
COc1cccc(C2CC(c3ccc(Br)cc3)=NN2C(=O)c2ccncc2)c1OC (stereo not drawn)	18µM*	-15%	3%	u
COc1ccc(Cn2nnc3c(C)n[nH]c(=O)c32)cc1	-7%	-5%	7%	4%
COc1ccccc1CNC(=O)CCn1c(=O)c2cccn2c2cccnc21	2%	11%	14%	x
O=S(=O)(Nc1cc(Cl)ccc1-n1cncn1)c1cc(Br)ccc1Br	13µM*	u	0%	23µM*
O=C(Oc1cccc2cccnc12)c1ccc2c(c1)OCCO2	2%	-2%	3%	10µM*
O=C(CCC1N=C2c3ccccc3N=C(SCc3ccccc3Cl)N2C1=O)NCCc1ccccc1 (stereo not drawn)	11%[9.27 µM]	7%	-1%	x
O=[N+]([O-])c1ccccc1NCc1ccc(O)c2ncccc12	6.5µM*	u	x	x
CCCCOn1c(C)c(C(=O)OCC)c2c3nonc3ccc21	-22%	2%	1%	x
CS(=O)(=O)Nc1cccc(C2=NN(C(=O)c3ccco3)C(c3cccs3)C2)c1 (stereo not drawn)	u	-9%	4%	6.5µM*
COc1ccccc1NS(=O)(=O)c1ccc(N/N=C/c2c(C)nn(-c3ccccc3)c2N2CCCC2)c([N+](=O)[O-])c1	u	u	0%	-2%
COc1cc(OC)c(NC(=O)C(Cc2ccccc2)NS(=O)(=O)c2cccc3nsnc23)cc1Cl (stereo not drawn)	-3%	-13%	0%	x
N#Cc1nc(Nc2ccc(-c3ccccc3)cc2)nc(NC2CCCC2)n1	u	-8%	x	x
N#C/C(=N\Nc1cccc([N+](=O)[O-])c1)C(=O)c1ccc(Br)cc1	9.2µM*	-22%	14%	1.8µM*
COC(=O)c1sc(N2CCN(c3ccc(Cl)cc3)CC2)nc1N	u	-10%	0%	23µM*
Cc1ccc2nc3sc(C(=O)Nc4ccc(N5CCOCC5)cc4)c(N)c3cc2c1	x	x	x	-13%
COc1ccc2cc(C(=O)N3CCN(Cc4ccc5c(c4)OCO5)CC3)[nH]c2c1	21µM*	-26%	3%	7%
CCCN(Cc1ccccc1)C(=S)Nc1ccc(SC(F)F)cc1	5%	1%	1%	23µM*
Cc1ccc(-n2nnnc2Sc2ccc(S(=O)(=O)NCCN(C)C)cc2[N+](=O)[O-])cc1	10µM*	6.5µM*	u	u
COc1ccc(S(=O)(=O)NCc2ccccn2)cc1C	x	x	0%	x
COc1cc(OC)c(NC(=O)c2cc3ccccc3cc2O)cc1Cl	26µM*	-27%	23%	x
CCOc1cc(/C=C/c2ccc3cccc([N+](=O)[O-])c3n2)ccc1OCC(=O)N(C)C	u	-8%	19%	16µM*
CCCCC(O)C(=O)Nc1cc(C(F)(F)F)ccc1Cl (stereo not drawn)	14%	2%	x	x
